# Reference: PubChem BioAssay AID1159580 (chemical genetic matrix, 2015)
# Hit rate of the full screen: of about 5,500 compounds, about 2,000 (36%) were called active. About 18% were inconclusive and are not listed. The list shows a part of the results. A number with no mark means an inactive call. No stated cut-off is given here; in the data, active means normalized growth mostly below about 0.91 (no sharp cut-off); inconclusive means no clear call, values can overlap the other calls; inactive means mostly above about 0.92.
# Experiment: chemical genetic growth profiling, strain panel (AID 1159580);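 further: tested at 20 µM; growth read once vehicle control cultures reached saturation at 30 °C; 1 = growth at the plate median or of vehicle wells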
# Conditions: S. cerevisiae deletion strains, growth OD
# [1] = locus YDL101C, strain DUN1, stronger effect = lower value
# [2] = locus YHR030C, strain SLT2, stronger effect = lower value
# [3] = locus YDR150W, strain NUM1, stronger effect = lower value
# [4] = locus YNL153C, strain GIM3, stronger effect = lower value
# [5] = locus YPL055C, strain LGE1, stronger effect = lower value
structure (smiles),measurement,setting,value
O=C1/C(=C/c2ccccn2)CCc2ccccc21,normalized growth,"locus YAR019C, strain CDC15, stronger effect = lower value",0.923
same,normalized growth,"locus YBL105C, strain PKC1, stronger effect = lower value",0.944
same,normalized growth,"locus YBR135W, strain CKS1, stronger effect = lower value",0.95
same,normalized growth,"locus YBR136W, strain MEC1, stronger effect = lower value",0.929
same,normalized growth,"locus YBR160W, strain CDC28, stronger effect = lower value",0.957
same,normalized growth,"locus YDL017W, strain CDC7, stronger effect = lower value",0.954
same,normalized growth,"locus YDL028C, strain MPS1, stronger effect = lower value",0.94
same,normalized growth,[1],0.948
same,normalized growth,"locus YDL108W, strain KIN28, stronger effect = lower value",0.936
same,normalized growth,"locus YDL132W, strain cdc53, stronger effect = lower value",0.936
same,normalized growth,"locus YDL214C, strain PRR2, stronger effect = lower value",0.927
same,normalized growth,"locus YDR052C, strain DBF4, stronger effect = lower value",0.96
same,normalized growth,"locus YDR054C, strain cdc34, stronger effect = lower value",0.937
same,normalized growth,"locus YDR226W, strain ADK1, stronger effect = lower value",0.948
same,normalized growth,"locus YDR477W, strain SNF1, stronger effect = lower value",0.897
same,normalized growth,"locus YER123W, strain YCK3, stronger effect = lower value",0.814
same,normalized growth,"locus YER133W, strain GLC7, stronger effect = lower value",0.897
same,normalized growth,"locus YFL009W, strain cdc4, stronger effect = lower value",0.929
same,normalized growth,"locus YFL029C, strain CAK1, stronger effect = lower value",0.912
same,normalized growth,"locus YFR003C, strain YPI1, stronger effect = lower value",0.954
same,normalized growth,"locus YFR019W, strain FAB1, stronger effect = lower value",0.951
same,normalized growth,"locus YFR028C, strain CDC14, stronger effect = lower value",0.935
same,normalized growth,"locus YGR040W, strain KSS1, stronger effect = lower value",0.837
same,normalized growth,"locus YGR052W, strain FMP48, stronger effect = lower value",0.919
same,normalized growth,"locus YGR092W, strain DBF2, stronger effect = lower value",0.813
same,normalized growth,[2],0.88
same,normalized growth,"locus YHR079C, strain IRE1, stronger effect = lower value",0.869
same,normalized growth,"locus YHR082C, strain KSP1, stronger effect = lower value",0.921
same,normalized growth,"locus YHR205W, strain SCH9, stronger effect = lower value",0.878
same,normalized growth,"locus YIL147C, strain SLN1, stronger effect = lower value",0.939
same,normalized growth,"locus YJL095W, strain BCK1, stronger effect = lower value",0.863
same,normalized growth,"locus YJL128C, strain PBS2, stronger effect = lower value",0.937
same,normalized growth,"locus YJL157C, strain FAR1, stronger effect = lower value",0.939
same,normalized growth,"locus YJR016C, strain ILV3, stronger effect = lower value",0.94
same,normalized growth,"locus YJR066W, strain TOR1 (second series), stronger effect = lower value",0.633
same,normalized growth,"locus YJR066W, strain TOR1, stronger effect = lower value",0.855
same,normalized growth,"locus YKL048C, strain ELM1, stronger effect = lower value",0.952
same,normalized growth,"locus YKL067W, strain YNK1, stronger effect = lower value",0.928
same,normalized growth,"locus YKL101W, strain HSL1, stronger effect = lower value",0.922
same,normalized growth,"locus YKL193C, strain SDS22, stronger effect = lower value",0.937
same,normalized growth,"locus YKL203C, strain TOR2, stronger effect = lower value",0.912
same,normalized growth,"locus YLR113W, strain HOG1, stronger effect = lower value",0.742 (active)
same,normalized growth,"locus YLR133W, strain CKI1, stronger effect = lower value",0.935
same,normalized growth,"locus YLR403W, strain SFP1, stronger effect = lower value",0.869
same,normalized growth,"locus YML070W, strain DAK1, stronger effect = lower value",0.896
same,normalized growth,"locus YMR001C, strain CDC5, stronger effect = lower value",0.944
same,normalized growth,"locus YMR205C, strain PFK2 (second series), stronger effect = lower value",0.948
same,normalized growth,"locus YMR277W, strain FCP1, stronger effect = lower value",0.939
same,normalized growth,"locus YNL006W, strain LST8, stronger effect = lower value",0.967
same,normalized growth,"locus YNL020C, strain ARK1, stronger effect = lower value",0.948
same,normalized growth,"locus YNL161W, strain CBK1, stronger effect = lower value",0.941
same,normalized growth,"locus YNL183C, strain NPR1, stronger effect = lower value",0.84
same,normalized growth,"locus YNL207W, strain RIO2, stronger effect = lower value",0.943
same,normalized growth,"locus YNL222W, strain SSU72, stronger effect = lower value",0.942
same,normalized growth,"locus YNL307C, strain MCK1 (second series), stronger effect = lower value",0.913
same,normalized growth,"locus YOL078W, strain AVO1, stronger effect = lower value",0.935
same,normalized growth,"locus YOL136C, strain PFK27, stronger effect = lower value",0.919
same,normalized growth,"locus YOR061W, strain CKA2, stronger effect = lower value",0.934
same,normalized growth,"locus YOR119C, strain RIO1, stronger effect = lower value",0.91
same,normalized growth,"locus YOR231W, strain MKK1, stronger effect = lower value",0.875
same,normalized growth,"locus YOR329C, strain SCD5, stronger effect = lower value",0.948
same,normalized growth,"locus YPL031C, strain PHO85, stronger effect = lower value",0.874
same,normalized growth,"locus YPL153C, strain RAD53, stronger effect = lower value",0.883
same,normalized growth,"locus YPL204W, strain HRR25, stronger effect = lower value",0.862
same,normalized growth,"locus YPL209C, strain IPL1, stronger effect = lower value",0.944
same,normalized growth,"locus YPL256C, strain CLN2, stronger effect = lower value",0.861
same,normalized growth,"locus YPR025C, strain CCL1, stronger effect = lower value",0.945
same,normalized growth,"locus YPR106W, strain ISR1, stronger effect = lower value",0.96
same,normalized growth,"locus YPR111W, strain DBF20, stronger effect = lower value",0.955
same,normalized growth,"strain NNK1, stronger effect = lower value",0.967
same,normalized growth,"strain TSCII, stronger effect = lower value",0.93
Cc1ccc(/C=C2\CCc3ccccc3C2=O)o1,normalized growth,"locus YAL013W, strain DEP1, stronger effect = lower value",0.451 (active)
same,normalized growth,"locus YBR229C, strain ROT2, stronger effect = lower value",0.43 (active)
same,normalized growth,[1],0.472 (active)
same,normalized growth,"locus YDL134C, strain PPH21, stronger effect = lower value",0.381 (active)
same,normalized growth,[3],0.563 (active)
same,normalized growth,"locus YEL061C, strain CIN8, stronger effect = lower value",0.531 (active)
same,normalized growth,"locus YGR078C, strain PAC10, stronger effect = lower value",0.794 (active)
same,normalized growth,[2],0.126 (active)
same,normalized growth,"locus YHR087W, strain rtc3, stronger effect = lower value",0.528 (active)
same,normalized growth,"locus YJR043C, strain POL32, stronger effect = lower value",0.421 (active)
same,normalized growth,"locus YJR075W, strain HOC1, stronger effect = lower value",0.676 (active)
same,normalized growth,"locus YLR039C, strain RIC1, stronger effect = lower value",0.275 (active)
same,normalized growth,"locus YLR058C, strain SHM2 (second series), stronger effect = lower value",0.934 (active)
same,normalized growth,"locus YLR085C, strain ARP6, stronger effect = lower value",0.208 (active)
same,normalized growth,"locus YLR262C, strain YPT6, stronger effect = lower value",0.354 (active)
same,normalized growth,"locus YML094W, strain GIM5, stronger effect = lower value",0.347 (active)
same,normalized growth,"locus YMR219W, strain ESC1, stronger effect = lower value",0.765 (active)
same,normalized growth,"locus YMR263W, strain SAP30, stronger effect = lower value",0.464 (active)
same,normalized growth,[4],0.459 (active)
same,normalized growth,"locus YNL298W, strain CLA4 (second series), stronger effect = lower value",0.315 (active)
same,normalized growth,"locus YNL322C, strain KRE1, stronger effect = lower value",0.755 (active)
same,normalized growth,"locus YNR030W, strain Alg12, stronger effect = lower value",0.205 (active)
same,normalized growth,[5],0.263 (active)
same,normalized growth,"locus YPL241C, strain CIN2, stronger effect = lower value",0.224 (active)
same,normalized growth,"locus YPR135W, strain CTF4, stronger effect = lower value",0.264 (active)
Oc1ccc(-c2nc(-c3ccc(F)cc3)c(-c3ccncc3)[nH]2)cc1,normalized growth,"locus YAL040C, strain CLN3, stronger effect = lower value",0.975
same,normalized growth,"locus YCL061C, strain MRC1 (second series), stronger effect = lower value",1.01
same,normalized growth,[3],1
same,normalized growth,"locus YER002W, strain NOP16, stronger effect = lower value",1
same,normalized growth,"locus YMR307W, strain GAS1, stronger effect = lower value",1.02
same,normalized growth,[4],0.999
same,normalized growth,"locus YNL175C, strain NOP13, stronger effect = lower value",1.03
same,normalized growth,"locus YNL197C, strain WHI3, stronger effect = lower value",1.02
same,normalized growth,"locus YNL224C, strain SQS1, stronger effect = lower value",1.02
same,normalized growth,"locus YOR083W, strain WHI5 (second series), stronger effect = lower value",1.03
same,normalized growth,[5],1.02
